Laboratory results published in PubChem BioAssay (NCATS).
Values joined by “and” are separate entries in the source; they are usually repeats but may differ in a detail not shown here. Equal entries are not always repeated. Values without a mark were called inactive. Results filed as inconclusive are left out. Where a call stands in place of a potency, no number is given. A structure can be active in one record and inactive in another. Active and inactive are the calls of the source. Unless noted, calls come from the whole dose curve; as a rule, active = well fitted curve in the direction sought with a large enough effect; inconclusive = small, poorly fitted or top-dose-only effect, or another doubt; inactive = no such curve, though single readings can be large; an effect the other way counts as inactive or inconclusive.

Columns and labels:
Hek293T = experiment: Primary qHTS to identify gynecologic anti-cancer compounds using libraries of approved drugs and bioactive compounds (AID 1345084); conditions: Gynecologic cancer cell panel viability, ATPlite luminescence, 48 h, control line for the selectivity index; series mostly up to 57.5 µM; note: nearly all actives have a fitted effect of over 55% in size
Summary of the method: (§1)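 Cells, 1,000 per well, were allowed to settle for 16 h at 37 C before compound addition. Five concentrations were tested for 48 h, and viability was read by ATPlite luminescence after 15 min at room temperature.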

JEG-3 = experiment: as above; conditions: Gynecologic cancer cell panel viability, ATPlite luminescence, 48 h; series mostly up to 57.5 µM
Summary of the method: as §1

OV90 = experiment: as above; conditions: Gynecologic cancer cell panel viability, ATPlite luminescence, 48 h; series mostly up to 57.5 µM
Summary of the method: as §1

PA-1 = experiment: as above; conditions: Gynecologic cancer cell panel viability, ATPlite luminescence, 48 h; series mostly up to 57.5 µM
Summary of the method: as §1

SKOV3 = experiment: as above; conditions: Gynecologic cancer cell panel viability, ATPlite luminescence, 48 h; series mostly up to 57.5 µM
Summary of the method: as §1

Tov-21-G = experiment: as above; conditions: Gynecologic cancer cell panel viability, ATPlite luminescence, 48 h; series mostly up to 57.5 µM
Summary of the method: as §1

Tov112D = experiment: as above; conditions: Gynecologic cancer cell panel viability, ATPlite luminescence, 48 h; series mostly up to 57.5 µM
Summary of the method: as §1

[1] = Drug repurposing screens with cells derived from glioblastoma tumor samples (AID 1345199); conditions: GBM patient neurospheres viability, ATP luminescence, 48 h; note: nearly all actives have a fitted effect of over 40% in size; note: potency is the fitted concentration of half-maximal effect
Summary of the method: (§2)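 Four patient lines of CD133+ GBM neurospheres were screened at several concentrations; hits were retested in those lines plus three slower-growing GBM lines, using 48-hour treatment and ATP-based viability.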

astro = experiment: as above; conditions: viability, ATP luminescence, 48 h; series mostly up to 45.9 µM
Summary of the method: as §2

[2] = molecular target: Nuclear receptor subfamily 1 group I member 2 (Rattus norvegicus) (UniProt Q9R1A7); experiment: qHTS assay for small molecule activators of the rat pregnane X receptor (rPXR) signaling pathway (AID 651751; call rule not given here); conditions: rPXR reporter cells, luciferase (One-Glo), 24 h
[3] = qHTS assay for small molecule activators of the human pregnane X receptor (PXR) signaling pathway (AID 720659; call rule not given here)
[4] = at 45.9 µM (top of the series), tumour line B
[5] = at 45.9 µM (top of the series), tumour line D
[6] = at 46 µM (top of the series), tumour line A
[7] = at 46.1 µM (top of the series), tumour line C
[8] = at 20 µM (top of the series), tumour line C
[9] = at 21.2 µM (top of the series), tumour line B
[10] = at 21.2 µM (top of the series), tumour line D
[11] = at 21.3 µM (top of the series), tumour line A

Chain of Nuclear receptor subfamily 1 group I member 2 (Rattus norvegicus) (Q9R1A7 whole entry, looked up): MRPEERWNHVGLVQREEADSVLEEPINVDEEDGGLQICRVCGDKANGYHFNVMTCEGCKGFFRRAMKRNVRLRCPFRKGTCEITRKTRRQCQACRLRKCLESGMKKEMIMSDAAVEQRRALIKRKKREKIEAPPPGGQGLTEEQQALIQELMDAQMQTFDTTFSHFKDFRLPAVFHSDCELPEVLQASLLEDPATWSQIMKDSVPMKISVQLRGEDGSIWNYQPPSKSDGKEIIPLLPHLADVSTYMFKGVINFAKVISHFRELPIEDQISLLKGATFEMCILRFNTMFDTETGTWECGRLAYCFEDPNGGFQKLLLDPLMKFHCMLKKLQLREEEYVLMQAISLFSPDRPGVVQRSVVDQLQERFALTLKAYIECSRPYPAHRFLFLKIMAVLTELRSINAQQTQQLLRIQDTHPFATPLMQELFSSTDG

Compound	Potency (Hek293T)	Potency (JEG-3)	Potency (OV90)	Potency (PA-1)	Potency (SKOV3)	Potency (Tov-21-G)	Potency (Tov112D)	activity, negative = cell killing [1, 4] [%]	activity, negative = cell killing [1, 5] [%]	activity, negative = cell killing [1, 6] [%]	activity, negative = cell killing [1, 7]	Potency (astro)	max response [2] [%]	outcome [3]	Potency ([1]; tumour line A)	activity, negative = cell killing [1, 8] [%]	activity, negative = cell killing [1, 9] [%]	activity, negative = cell killing [1, 10] [%]	activity, negative = cell killing [1, 11] [%]
CC(C)(Oc1ccc(C2CC2(Cl)Cl)cc1)C(=O)O (centres undefined)	inactive	inactive	inactive	inactive	inactive	inactive	inactive	-9.51	-16.1	-29.3	6.66%	inactive	27.5	inactive	–	–	–	–	–
Cn1c(=O)c2[nH]cnc2n(C)c1=O	inactive	inactive	inactive	inactive	inactive	inactive	inactive	-8.57	-12.3	-8.84	-5.36%	inactive	5.46	inactive	–	–	–	–	–
CN(C)CCOC(c1ccccc1)c1ccccc1	inactive	inactive	inactive	inactive	inactive	inactive	inactive	0.893	1.4	–	1.73% and -22.4%	–	2.67	–	22.4 µM (active) and 12.6 µM (active)	–	–	–	–
Clc1ccc2c(c1)C(N1CCNCC1)=Nc1ccccc1O2	inactive	inactive	inactive	inactive	inactive	inactive	inactive	-27.8	-2.29	–	-0.706%	–	–	–	14.1 µM (active)	–	–	–	–
NC(=O)NO	inactive	inactive	inactive	inactive	inactive	inactive	inactive	-13.8	-5.79	-19.1	-11.2%	inactive	–	–	–	–	–	–	–
CC1COc2c(N3CCN(C)CC3)c(F)cc3c(=O)c(C(=O)O)cn1c23 (centres undefined)	inactive	inactive	inactive	inactive	inactive	inactive	inactive	-12.3	-0.592	-24.5	-10.7%	inactive	–	–	–	–	–	–	–
CS(=O)(=O)Nc1ccc([N+](=O)[O-])cc1Oc1ccccc1	inactive	inactive	inactive	inactive	inactive	inactive	inactive	–	–	–	–	inactive	–	–	–	19.5	-19.6	-29.6	-28.2
Nc1nnc(-c2cccc(Cl)c2Cl)c(N)n1	inactive	inactive	inactive	inactive	inactive	inactive	inactive	-10.9	-13.4	-13.9	-25.4%	inactive	–	–	–	–	–	–	–
NCCCCCC(=O)O	inactive	inactive	inactive	inactive	inactive	inactive	inactive	–	–	–	–	inactive	–	–	–	16.3	-4.6	-5.09	-27.1
NCCS(=O)(=O)O	inactive	inactive	inactive	inactive	inactive	inactive	inactive	-27.3	-0.425	17.9	-20.3%	inactive	–	–	–	–	–	–	–
COc1nc(C)nc(Cl)c1NC1=NCCN1	inactive	inactive	inactive	inactive	inactive	inactive	inactive	–	–	–	–	inactive	–	–	–	-9.78	-2.98	12.8	-26.5
CCc1cccc2c3c([nH]c12)C(CC)(CC(=O)O)OCC3 (centres undefined)	inactive	inactive	inactive	inactive	inactive	inactive	inactive	-7.67	-2.3	-23.8	-25.9%	inactive	–	–	–	–	–	–	–
CCC1(c2ccccc2)C(=O)NCNC1=O	inactive	inactive	inactive	inactive	inactive	inactive	inactive	-7.45	9.05	-15.2	-6.01%	inactive	–	inactive	–	–	–	–	–
Clc1ccc(C(c2ccccc2Cl)C(Cl)Cl)cc1 (centres undefined)	inactive	inactive	inactive	inactive	inactive	inactive	inactive	–	–	–	32.2%	–	–	–	22.4 µM (active)	–	–	–	–
